Rows were chosen to be rich in hits. Some 19% of all compounds tested hit in one or more screens of this group.
DT40 TDP1 CPT: DT40-hTDP1 cell growth loss with CPT; chicken DT40 Tdp1-/-;hTDP1 cells + 20 nM CPT, ATP luminescence, 48 h; Potency, µM (doses to about 46.2 µM), for the others: at the highest dose activity change, negative = growth inhibition, hits mostly inhibitors; 420,000 compounds, 12% hits; AID 686979; note: potency is the fitted concentration of half-maximal effect; % is set by controls: 0 for no effect and ±100 for the full control effect; nearly all actives have a fitted effect of over 55% in size
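Cell growth measured by CellTiter-Glo luminescence after a minimum 48 h, 37 C compound exposure with 20 nM CPT in Tdp1-knockout DT40 cells stably expressing hTDP1, seeded 400/well; qHTS titration format.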
DT40 TDP1 no CPT: qHTS for Inhibitors of human tyrosyl-DNA phosphodiesterase 1 (TDP1): qHTS in cells in absence of CPT; DT40 Tdp1-/- hTDP1 cells, no CPT, ATP luminescence, 48 h; Potency, µM (highest dose often 46.2 µM), inactives show at the highest dose activity change, negative = growth inhibition, actives largely listed as inhibitors; 420,000 compounds, 15% hits; note: potency is the fitted concentration of half-maximal effect; % is set by controls: 0 for no effect and ±100 for the full control effect; nearly all actives have a fitted effect of over 55% in size
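Growth of hTDP1-complemented DT40 Tdp1-knockout cells is measured by ATP luminescence after at least 48 hr compound exposure at 37 °C, with DMSO substituting for the 20 nM CPT used in the parallel screen.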
S-ASM inh: human S-ASM enzyme inhibition. P17405. placental ASM, HMU-PC fluorogenic substrate, 60 min. Potency, µM (doses to about 57.5 µM), without a hit: at the top dose activity change, negative = inhibition, usual class: inhibitors. 340,000 compounds, 0.006% hits; note: potency is the fitted concentration of half-maximal effect
Target sequence (P17405 47-631 limits assumed): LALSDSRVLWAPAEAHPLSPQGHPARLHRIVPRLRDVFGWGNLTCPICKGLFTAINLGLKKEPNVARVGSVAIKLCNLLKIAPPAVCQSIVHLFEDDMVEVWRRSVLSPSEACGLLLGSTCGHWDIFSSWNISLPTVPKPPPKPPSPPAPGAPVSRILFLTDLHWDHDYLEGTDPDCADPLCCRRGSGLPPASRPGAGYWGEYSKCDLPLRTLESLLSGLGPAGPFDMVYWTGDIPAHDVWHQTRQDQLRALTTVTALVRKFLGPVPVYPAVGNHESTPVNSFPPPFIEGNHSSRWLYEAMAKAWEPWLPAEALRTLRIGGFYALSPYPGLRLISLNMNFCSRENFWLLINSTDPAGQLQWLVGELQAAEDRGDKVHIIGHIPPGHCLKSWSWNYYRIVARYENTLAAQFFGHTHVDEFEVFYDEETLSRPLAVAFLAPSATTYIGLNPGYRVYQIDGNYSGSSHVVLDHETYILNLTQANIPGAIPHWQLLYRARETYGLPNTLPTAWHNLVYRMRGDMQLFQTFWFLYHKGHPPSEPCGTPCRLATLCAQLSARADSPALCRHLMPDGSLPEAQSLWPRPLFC
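HMU-PC0 cleavage (9 uM final) by human placental ASM, 60 min at 37 °C following 10 min compound exposure at RT; stopped at pH 10, fluorescence Ex 386/Em 447 nm.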
TGFb inhibitor: inhibitors of TGF-b signaling; HepG2 CAGA-GFP TGF-b/SMAD3 reporter, GFP fluorescence, 18 h; TGF-beta stimulated, 500 pg/mL final; Potency, µM (highest dose often 46.1 µM), for inactives: at the top dose activity, negative = inhibition, hits mostly inhibitors; 410,000 compounds, 1.2% hits; note: potency is the fitted concentration of half-maximal effect; % is set by controls: 0 for no effect and ±100 for the full control effect; nearly all actives have a fitted effect of over 65% in size
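Inhibition of TGF-beta-driven CAGA-GFP reporter expression in HEPG2 cells is measured by cellular GFP fluorescence after 18 h stimulation with 500 pg/mL recombinant TGF-beta in 1% FBS medium at 37 degrees C.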
HepG2 viability: counter-screen for TGF-b inhibitors: cytotoxicity in HepG2 cells; HepG2 CAGA-GFP viability, ATP luminescence, 18 h; Potency, µM (highest dose often 46.1 µM), inactives show at the highest dose activity change, negative = cytotoxicity, actives largely listed as cytotoxic; 410,000 compounds, 0.76% hits; note: potency is the fitted concentration of half-maximal effect
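HepG2 CAGA-GFP cells (1000/well, DMEM with 1% FBS) received compound, then TGF-beta at 500 pg/mL final, and were incubated 18 hours at 37 degrees C. Viability was read by CellTiter-Glo luminescence. Media-only wells were set as complete cell-killing and DMSO as no toxicity.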
IL-1B inflam inh: inflammasome signaling inhibition, IL-1 beta readout | THP-1 LPS/ATP IL-1B secretion, AlphaLISA, 16 h; hits give low values | activity change, % at 57.5 µM | 360,000 compounds, 4.7% hits | AID 743279; in the data active = activity change below about -50%; inconclusive = mostly about -30% to -49%; note: % is set by controls: 0 for no effect and ±100 for the full control effect
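Secreted IL-1B measured by AlphaLISA bead assay after 16 h compound exposure of THP-1 cells; compounds (final up to 57.5 uM) added 1 h before LPS (250 ng/mL) and ATP (1.25 mM) stimulation; lower signal means less secretion.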
Active calls of the source: *; i = inactive; ? = inconclusive; . = not tested or not shown. Unless noted, calls come from the whole dose curve; as a rule, active = well fitted curve in the direction sought with a large enough effect; inconclusive = small, poorly fitted or top-dose-only effect, or another doubt; inactive = no such curve, though single readings can be large; an effect the other way counts as inactive or inconclusive.

SMILES	DT40 TDP1 CPT	DT40 TDP1 no CPT	S-ASM inh	TGFb inhibitor	HepG2 viability	IL-1B inflam inh
COc1ccc(-c2cn(-c3ccc(SC(F)F)cc3)c3[n+]2CCC3)cc1OC	?	18.4µM*	-1.4%	?	-1.5%	1.6
Cc1oc(-c2ccccc2F)nc1CS(=O)(=O)CC(=O)NCCCc1ccccc1	5.5%	-4.2%	-1.9%	2.8%	4.3%	-7.3
C#CCN1C(C)=CC(=O)[C@@H](O)[C@H]1c1ccccc1Br	1.4%	0.2%	4.1%	-7.4%	-9.8%	2.8
CCOc1ccc(NC(=O)CNC(=O)c2nn(-c3ccc(OC)c(OC)c3)c(=O)c3ccccc23)cc1	-23.1%	-24.6%	-1.0%	-14.7%	9.5%	-2.0
Nc1ccccc1Nc1c(F)c(F)nc(F)c1Cl	2.4%	-0.1%	4.1%	56.2%	-7.3%	31.5
Cc1nc2ccc(-c3nc4ccccc4[nH]3)cc2[nH]1	?	?	-2.7%	-1.6%	-34.9%	-7.6
Cn1cc(C(c2ccccc2OCC(=O)O)c2cn(C)c3ccccc23)c2ccccc21	11.6µM*	16.4µM*	-2.0%	-0.2%	0.0%	-10.3
O=C(Nc1ccc(N2CCOCC2)c(Cl)c1)c1cccc(F)c1	-24.6%	?	2.9%	6.2%	-49.5%	-54.5*
Cc1ccc(CN2CCSc3ccc(C(=O)Nc4cc(C)cc(C)c4)cc32)cc1	?	?	.	-2.0%	-4.5%	.
O=C(O)/C=C/c1cn(-c2ccccc2)nc1-c1cc2ccccc2oc1=O	-21.7%	17.0%	6.7%	4.4%	9.0%	44.5
Cc1cccc(CSc2nc(N)c(C#N)c(-c3cccs3)c2C#N)c1	?	?	-9.8%	-22.4%	-31.8%	-54.3*
O=C(Oc1ccccc1)N1CCC[C@@]2(CCN(c3ccccn3)C2)C1	-3.1%	-20.1%	.	.	.	.
Brc1ccc(CN2C3=NCCCN3c3ccccc32)cc1	16.4µM*	?	0.3%	-9.4%	-24.2%	-55.5*
Fc1ccc(-c2nc(Nc3cccc(C(F)(F)F)c3)nc3c2COc2ccccc2-3)cc1	?	?	.	-8.9%	0.5%	.
O=C(c1cc(-c2cccnc2)nc2ccccc12)N1CCCc2ccccc21	?	?	-0.4%	-13.3%	-0.2%	-11.3
COc1ccc(NC(=O)/C=C\C(=O)N(c2ccc(C(C)C)cc2)C(C(=O)NCc2ccco2)c2ccc(F)cc2)cc1 (stereo unspecified)	18.4µM*	?	.	-12.2%	-24.2%	.
CN1/C(=C\C(=S)NC(=O)c2ccccc2Cl)C(C)(C)c2ccccc21	7.31µM*	4.61µM*	-13.3%	-22.3%	-11.7%	-53.5*
CCNC(=S)Nc1ccc(Cl)cc1	-16.7%	-34.3%	4.0%	3.5%	10.9%	15.9
O=C(CN1CCOCC1)Nc1nc(-c2ccccc2Cl)cs1	-7.8%	-8.3%	-2.0%	-15.2%	-14.6%	-28.8
COc1cc2cncc(Cc3ccc(Cl)cc3)c2cc1OC	14.6µM*	18.4µM*	-3.8%	?	-41.9%	-11.0
O=c1cc(N2CCN(c3cccc(Cl)c3)CC2)[nH]c(=O)n1C1CCCCC1	?	1.64µM*	5.7%	0.7%	4.2%	6.1
O=C(CSc1nc2cc(Cl)ccc2s1)NC(=O)NCc1ccco1	-12.9%	?	-0.1%	-6.7%	-2.3%	25.2
CC(=O)c1cccc(NC(=O)Nc2sc3nc4n(c(=O)c3c2C)CCC(C)CC4)c1 (stereo unspecified)	?	8.2µM*	.	8.9%	-3.2%	.
O=C(NC1CCCCC1)NS(=O)(=O)c1ccc2c(c1)CCC2	-11.2%	-17.5%	3.5%	-3.9%	1.8%	7.7
O=C(c1ccc2c(c1)N(Cc1ccc(F)cc1)C(=O)c1ccccc1S2=O)N1CCC(Cc2ccccc2)CC1 (stereo unspecified)	16.4µM*	14.6µM*	.	?	-8.2%	.
SMILES	DT40 TDP1 CPT	DT40 TDP1 no CPT	S-ASM inh	TGFb inhibitor	HepG2 viability	IL-1B inflam inh
COc1ccc(N(C(=O)/C=C\C(=O)Nc2ccc(Cl)cc2)C(C(=O)NCc2ccco2)c2ccc(C)cc2)cc1 (stereo unspecified)	16.4µM*	18.4µM*	.	12.6µM*	-45.1%	.
CCc1ccccc1N(CC)C(=O)c1c(C)oc2ncn(C)c(=O)c12	?	?	.	-17.8%	-18.5%	.
COc1ccc(NC(=O)C[C@H]2C(=O)N(Cc3ccccc3)C[C@@H]2CSC)cc1	?	?	.	1.0%	-20.6%	-17.9
COc1ccc(C)cc1NC(=O)c1cc(S(=O)(=O)N2CCC(C)CC2)cn1C	-26.8%	-7.5%	.	-20.0%	-54.8%	.
N#Cc1ccc(S(=O)(=O)N2CCN(c3ncccn3)CC2)cc1	-2.4%	-9.1%	1.6%	-4.1%	-12.2%	-4.5
CC(C)c1ccc(NC(=O)c2cc3sc(Cl)cc3n2C)cc1	?	-26.6%	.	-6.8%	-5.5%	.
NCCCCCCNS(=O)(=O)c1ccc2c(Cl)cccc2c1	13.3µM*	11.2µM*	.	?	-55.6%	.
CCOC(=O)c1ccc(-c2c(C(=O)OCC)oc3cc(O)c(CC)cc3c2=O)o1	14.6µM*	11.6µM*	-0.9%	-23.0%	-4.5%	0.0
CCCCN(C=O)c1c(CC)nc2c(OCCn3cccc3)cccn12	?	23.1µM*	.	-16.9%	-51.2%	-10.1
CCOc1ccc(N2CC(C(=O)NNC(=O)c3ccc(F)cc3)CC2=O)cc1 (stereo unspecified)	4.2%	9.9%	-2.6%	2.4%	-2.4%	-0.1
COc1cccc(CN(C)CC(=O)Nc2cc(S(=O)(=O)N3CCCC3)ccc2Cl)c1OC	20.6µM*	?	0.9%	?	1.5%	-15.4
Fc1cccc(-c2cc3nc4c(c(N5CCC6(CC5)OCCO6)n3n2)CCCC4)c1	20.6µM*	23.1µM*	-1.5%	-4.0%	3.8%	-70.1*
COc1cc(OC)c(NC(=O)CC(c2cccs2)N2Cc3ccccc3C2=O)cc1Cl (stereo unspecified)	23.1µM*	18.4µM*	.	-58.7%	-53.6%	.
Cc1cccc(NC(=O)C2CCCN(S(=O)(=O)c3c(C)noc3/C=C/N(C)C)C2)c1C (stereo unspecified)	?	?	.	-3.9%	-4.8%	.
CCn1ccnc1CN1CCc2c([nH]c3ccccc23)C1C1CCCCC1 (stereo unspecified)	?	25.9µM*	3.5%	5.5%	6.5%	29.4
O=c1c(C(c2nnnn2C2CCCCC2)N2CCCCC2)coc2ccc(Cl)cc12 (stereo unspecified)	?	20.6µM*	4.3%	5.3%	-11.1%	-19.5

Bioassay records as filed in PubChem.
